Data reported in ChEMBL document CHEMBL4513139, “CO-ADD screening of University of Strathclyde (UK) compounds”.
Results with a measured potency or affinity are listed apart.

The compounds below were run on Cryptococcus neoformans. Settings: Concentration 32 ug.mL-1; ASSAY_TEST Inhibition of Fungal Growth; detection method Resazurin; Absorption (OD600-OD570); plate type 384well; NBS; CORNING #3640.

Compound | Inhibition [%]
COC(=O)CCC(=O)Nc1cc(C(=O)Nc2cc(C(=O)NCCCN(C)C)n(C)c2)n(C)c1.O=C(O)C(F)(F)F | -50.28
Cc1ncc(Cn2cc(CCC(=O)O)nn2)c(N)n1.O=C(O)C(F)(F)F | -50.97
COc1ccc(CC(=O)Nc2cc(C(=O)Nc3cc(C(=O)Nc4cn(CCCN(C)C)cn4)n(C)c3)n(C)c2)cc1.O=C(O)C(F)(F)F | -97.5
CC(C)c1sc(NC(=O)c2cc(NC(=O)c3cc(NC(=O)c4cnc(Cl)c(Cl)c4)cn3C)cn2C)nc1C(=O)NCCCN(C)C.O=C(O)C(F)(F)F | 12.34
Cc1ncc(CNc2ccc(Cl)cc2)c(N)n1 | -54.67
COc1cccc(C(=N)Nc2cc(C(=O)Nc3cc(C(=O)Nc4cc(C(=O)NCCCN5CCOCC5)n(C)c4)n(C)c3)n(C)c2)c1.O=C(O)C(F)(F)F.O=C(O)C(F)(F)F | -103.93
CCOC(=O)c1cc(NC(=O)c2cc(NC(=O)c3nc(N)sc3C(C)C)cn2C)cn1C | -54.98
Cc1ncc(Cn2cc(CCO)nn2)c(N)n1 | -50.84
CCOC(=O)CCC(NC(=O)c1ccc(NCc2cn(Cc3cnc(C)nc3N)nn2)cc1)C(=O)OCC (stereo not given) | -67.67
Cn1cc(NC(=O)c2cc(NC(=O)c3cc(NC(=O)c4ccc(Cl)cc4Cl)cn3C)cn2C)cc1C(=O)NCCN1CCOCC1.O=C(O)C(F)(F)F | 9.62
CC(C)c1sc(N)nc1C(=O)Nc1cc(C(=O)NCCN2CCOCC2)n(C)c1.O=C(O)C(F)(F)F | -97.94
CC(C)CCc1sc(NC(=O)c2cc(NC(=O)c3ccc(/C=C/c4cc5ccccc5nc4Cl)cc3)cn2C)nc1C(=O)NCCN1CCOCC1.O=C(O)C(F)(F)F | -70.82
CC(=O)N(C(C)=O)c1cc(C(=O)Nc2cc(C(=O)NCCC(=N)N)n(C)c2)n(C)c1.O=C(O)C(F)(F)F | 87.54
CC(C)CCc1sc(NC(=O)c2cc(NC(=O)c3cc(NC(=O)CCC(=O)O)cn3C)cn2C)nc1C(=O)NCCCN(C)C.O=C(O)C(F)(F)F | -103.67
CC(C)n1cc(NC(=O)c2cc(NC(=O)c3cc(NC=O)cn3C(C)C)cn2C)cc1C(=O)NCCCN(C)C.O=C(O)C(F)(F)F | -103.79
Cc1ncc(CNc2ccccc2F)c(N)n1 | -54.68
Cc1ncc(Cn2cc(CO)nn2)c(N)n1 | -37.01
Cc1ncc(CNc2ccc(C(F)(F)F)cc2)c(N)n1 | -31.34
CC(C)CCc1sc(N)nc1C(=O)Nc1cc(C(=O)Nc2cc(C(=O)NCCN3CCOCC3)n(C)c2)n(C)c1.O=C(O)C(F)(F)F | -77.2
COc1cccc(C(=O)Nc2cc(C(=O)Nc3cc(C(=O)Nc4cn(CCCN(C)C)cn4)n(C)c3)n(C)c2)c1.O=C(O)C(F)(F)F | -93.96
CC(=O)Nc1cc(C(=O)Nc2cc(C(=O)Nc3cc(C(=O)NCCCN(C)C)n(CCC(C)C)c3)n(C)c2)n(C)c1.O=C(O)C(F)(F)F | -102.49
COC(=O)c1ccc(C(=O)Nc2cc(C(=O)Nc3cc(C(=O)NCCCN(C)C)n(C)c3)n(C)c2)cc1.O=C(O)C(F)(F)F | -107.28
Cn1cc(NC(=O)c2cc(NC(=O)c3sc(N)nc3C(F)(F)F)cn2C)cc1C(=O)NCCN1CCOCC1.O=C(O)C(F)(F)F | -112.77
CCOC(=O)c1cc(NC(=O)c2cc(NC(=O)c3sc(N)nc3C(F)(F)F)cn2C)cn1C | -88.19
COCCOC1CCN(C(=O)c2cc(NC(=O)c3cc(NC(=O)c4ccc(/C=C/c5cnc6ccccc6c5)cc4)cn3C)cn2C)CC1 | 112.33
COC(=O)c1ccc(C(=O)Nc2cc(C(=O)Nc3cc(C(=O)NCCC(=N)N)n(C)c3)n(C)c2)cc1.O=C(O)C(F)(F)F | -78.85
Cc1ncc(CNc2ccc(F)cc2)c(N)n1 | -57.63
CC(C)c1sc(N)nc1C(=O)Nc1cc(C(=O)Nc2cc(C(=O)NCCN3CCOCC3)n(C)c2)n(C)c1.O=C(O)C(F)(F)F | -112.04
CN(C)CCCNC(=O)c1cc(NC(=O)c2cc(NC(=O)c3ccc(C(=O)O)cc3)cn2C)cn1C.O=C(O)C(F)(F)F | -106.52
CC(C)CCc1sc(NC(=O)c2cc(NC(=O)c3ccc(/C=C/c4cc5ccccc5nc4On4nnc5ccccc54)cc3)cn2C)nc1C(=O)NCCN1CCOCC1.O=C(O)C(F)(F)F | 0.39
